Data: PubChem BioAssay AID645 (SRMLSC, 2007)
Hit rate of the full screen: of about 65,000 compounds, about 450 (0.69%) were called active.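 How the source made its calls: active means HER2 level under 5% of the carrier-only control; inconclusive means no clear call, values can overlap the other calls; inactive means the rest.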 For the sample, actives were picked, then their nearest neighbours and some compounds at random.

Target: Receptor tyrosine-protein kinase erbB-2 (Homo sapiens) (UniProt P04626)
Sequence (P04626 whole entry, looked up): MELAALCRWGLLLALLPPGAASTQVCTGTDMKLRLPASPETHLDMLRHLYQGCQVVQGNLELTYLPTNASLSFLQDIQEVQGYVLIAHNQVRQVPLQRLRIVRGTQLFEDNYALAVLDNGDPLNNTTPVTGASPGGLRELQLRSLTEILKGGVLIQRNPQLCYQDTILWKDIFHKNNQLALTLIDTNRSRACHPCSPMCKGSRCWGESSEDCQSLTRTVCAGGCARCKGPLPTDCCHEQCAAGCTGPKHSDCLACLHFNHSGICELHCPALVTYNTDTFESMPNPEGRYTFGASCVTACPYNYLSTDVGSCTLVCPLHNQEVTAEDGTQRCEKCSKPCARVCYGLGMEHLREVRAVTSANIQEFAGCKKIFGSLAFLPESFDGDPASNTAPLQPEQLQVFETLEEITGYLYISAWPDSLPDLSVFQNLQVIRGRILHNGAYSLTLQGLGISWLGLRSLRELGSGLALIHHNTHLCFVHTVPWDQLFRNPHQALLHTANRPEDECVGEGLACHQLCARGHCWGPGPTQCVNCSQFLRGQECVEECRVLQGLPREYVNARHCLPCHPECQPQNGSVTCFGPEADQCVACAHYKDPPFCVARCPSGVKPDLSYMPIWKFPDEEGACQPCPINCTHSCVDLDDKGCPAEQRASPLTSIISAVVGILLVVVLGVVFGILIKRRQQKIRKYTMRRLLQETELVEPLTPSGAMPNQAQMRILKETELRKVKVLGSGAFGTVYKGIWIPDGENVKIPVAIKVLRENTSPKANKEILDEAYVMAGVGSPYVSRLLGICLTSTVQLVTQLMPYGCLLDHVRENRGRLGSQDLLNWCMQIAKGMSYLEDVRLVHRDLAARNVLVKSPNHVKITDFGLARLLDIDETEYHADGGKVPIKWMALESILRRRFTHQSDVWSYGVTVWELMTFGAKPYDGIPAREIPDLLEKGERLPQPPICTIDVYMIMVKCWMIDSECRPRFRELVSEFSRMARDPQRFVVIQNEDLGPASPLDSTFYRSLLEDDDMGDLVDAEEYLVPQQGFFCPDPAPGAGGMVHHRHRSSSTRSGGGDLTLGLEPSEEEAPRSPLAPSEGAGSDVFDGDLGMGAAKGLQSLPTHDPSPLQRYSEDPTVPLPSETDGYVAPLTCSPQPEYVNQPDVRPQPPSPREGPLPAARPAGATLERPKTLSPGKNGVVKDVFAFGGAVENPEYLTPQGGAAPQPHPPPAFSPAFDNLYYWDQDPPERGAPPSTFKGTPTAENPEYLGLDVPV
Assay: inhibitors of Her2 protein expression, primary screen, SKBR-3 cells, AlphaScreen, 66K library (AID 645);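 further: 100% = DMSO carrier and 0% = 500 nM PU-H71 HSP90 inhibitor; lower value means stronger loss of Her2 protein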
Conditions: SKBR-3 HER2 protein level, 18-24 h, at 10 µM, hits give low values

| Structure (SMILES) | HER2 level % of control |
| --- | --- |
| CCc1nc2ccccc2n(CCOCCOCCn2c(=O)c(CC)nc3ccccc32)c1=O | 91.8% (inactive) |
| CCCCN(C)Cc1c(C)[nH]c2ccc(Cl)cc2c1=O | 88% (inactive) |
| CCOc1ccccc1N=C1NC(=O)CS1 | 88.8% (inactive) |
| O=C(C1CCN(S(=O)(=O)c2cccs2)CC1)N1CCCCCC1 | 100% (inactive) |
| O=c1ccn(Cc2ccccc2Cl)cc1 | 93.6% (inactive) |
| S=C1SCN(CCN2CCOCC2)CN1Cc1ccccc1 | 3.88% (active) |
| O=C(CN1C(=O)CCC1=O)Nc1ccc(S(=O)(=O)N2CCOCC2)cc1 | 103% (inactive) |
| Cc1nc2cc(-c3ccc(F)cc3)nn2c(N2CCOCC2)c1C | 49.6% (inactive) |
| CC(=O)Nc1ccc(NS(=O)(=O)c2cc(C)sc2C)cc1 | -22.3% (active) |
| CCS(=O)(=O)NCCc1ccc(OC)c(OC)c1 | 90.2% (inactive) |
| CCN(CC)CCNC(=O)Cn1cnc2sc(C)c(S(=O)(=O)N3CCOCC3)c2c1=O | 103% (inactive) |
| Cc1c(CN2CCC(C)CC2)c(=O)n(-c2ccccc2)n1C | 107% (inactive) |
| CCCCNC(=O)c1c[nH]c2ccc(S(=O)(=O)Nc3ccc(OCC)cc3)cc2c1=O | 54.9% (inactive) |
| COc1ccccc1C(=O)N1CCNC(=O)C1CC(=O)Nc1ccc(Cl)cc1 (stereo unspecified) | 67.3% (inactive) |
| Brc1ccc(OCCn2ccnc2)cc1 | 109% (inactive) |
| COC(=O)c1ccc(NC(=O)C(C)N2C(=O)c3ccccc3C2=O)cc1 (stereo unspecified) | -18.9% (active) |
| Cn1c(=O)c2c(nc(CN3CCOCC3)n2Cc2ccccc2)n(C)c1=O | 75.7% (inactive) |
| O=C1CSC(=O)N1CCOCCN1C(=O)CSC1=O | 104% (inactive) |
| COc1ccc(CC(=O)Nc2ccc(-c3nnc(-c4ccccc4)o3)cc2)cc1 | 87.4% (inactive) |
| COc1ccccc1CNC(=O)CCn1c(=O)sc2ccccc21 | 92.5% (inactive) |
| CCC(c1nnnn1Cc1ccco1)N(CCc1ccccc1)Cc1cc2ccc(OC)cc2[nH]c1=O (stereo unspecified) | 76.1% (inactive) |

| Structure (SMILES) | HER2 level % of control |
| --- | --- |
| CC(C)C(=O)N1CCN(CCN=CC2=C(O)CC(c3ccco3)CC2=O)CC1 (stereo unspecified) | 116% (inactive) |
| c1ccc(-n2ncc(-c3nn[nH]n3)n2)cc1 | 88.5% (inactive) |
| C=CCn1c(N)c(C(=O)OCC(C)C)c2nc3ccccc3nc21 | 86% (inactive) |
| COCCOC(=O)C1=C(C)NC(=O)NC1c1ccc(Cl)cc1 (stereo unspecified) | 95.6% (inactive) |
| Cn1c2c(c(=O)n(C)c1=O)C1c3ccccc3OCC1C(C)(C)O2 (stereo unspecified) | 99.2% (inactive) |
| CC(=O)N1CCN(c2cccc(C)c2C)CC1 | 110% (inactive) |
| O=C(NCc1ccco1)C1CCCN(S(=O)(=O)c2cnc[nH]2)C1 (stereo unspecified) | 105% (inactive) |
| O=C(C(NS(=O)(=O)c1cccc2nsnc12)c1ccccc1)N1CCN(c2ccccn2)CC1 (stereo unspecified) | 70.8% (inactive) |
| COc1ccccc1N1CCN(C(=O)c2ccc(S(=O)(=O)N3CCCCC3)cc2)CC1 | 135% (inactive) |
| Cc1nc2ccc(S(=O)(=O)NCC(=O)O)cc2s1 | 73.5% (inactive) |
| Cc1ccc(OCC(O)CN2CCN(CC(O)COc3ccc(C)cc3Cl)CC2)c(Cl)c1 (stereo unspecified) | 65.4% (inactive) |
| CCCCn1c(SCC(=O)NCC2CCCO2)nc2ccc(N3CCOCC3)cc2c1=O (stereo unspecified) | 92.5% (inactive) |
| CC1CCCC(C)N1C(=O)CN1CCN(c2nc(-c3ccc(F)cc3)cs2)CC1 (stereo unspecified) | 90.1% (inactive) |
| CC(C)Oc1ccc(C2NC(=O)NC2=O)cc1 (stereo unspecified) | 81.7% (inactive) |
| CCn1c(SCC(=O)NCC2CCCO2)nc2cc(S(=O)(=O)N3CCCCC3)ccc21 (stereo unspecified) | -27.6% (active) |
| CC1=C(C)CC2C(=O)N(c3cccc4ccccc34)C(=O)C2C1 (stereo unspecified) | 102% (inactive) |
| Cc1nc(-c2ccc(NC(=O)c3cccs3)cc2)cs1 | 103% (inactive) |
| CCOC(=O)CNC(=O)CN1C(=O)CCSc2ccccc21 | 106% (inactive) |
| CC(=O)Nc1nc(C)c(Cc2ccccc2)c(=O)[nH]1 | 142% (inactive) |
| CCN(CC)CCCN1C(=O)C(=O)/C(=C(/O)c2c(C)nc3ccccn23)C1c1ccc(C)o1 (stereo unspecified) | 90.1% (inactive) |
| COc1ccccc1-c1nnc(SCC(=O)Nc2cc(C)on2)o1 | 92.1% (inactive) |

| Structure (SMILES) | HER2 level % of control |
| --- | --- |
| COc1cc(C2C(C(=O)c3ccc(C)o3)=C(O)C(=O)N2Cc2cccnc2)ccc1O (stereo unspecified) | 154% (inactive) |
| CCOC(=O)c1c(NC(=O)CCC(=O)NCc2ccco2)sc2c1CCCC2 | 104% (inactive) |
| CS(=O)(=O)c1ccc2nc(NC(=O)C3CCCCC3)sc2c1 | 45.1% (inactive) |
| O=c1[nH]c(-c2ccccc2)c(-c2ccccc2)[nH]1 | 88.4% (inactive) |
| CCC(=O)c1cc2c(cc1NC(=O)c1cccs1)OCCO2 | 102% (inactive) |
| Cn1c(=O)c2[nH]c(NCC3CCCO3)nc2n(-c2ccccc2)c1=O (stereo unspecified) | 83.7% (inactive) |
| O=C(N1CCOCC1)N1CCOCC1 | 112% (inactive) |
| COc1ccc(-c2c(C)nn3c(N4CCC(C(=O)N5CCCCC5)CC4)cc(C)nc23)cc1OC | 83.2% (inactive) |
| O=C(NCCN=C1NS(=O)(=O)c2ccccc21)c1ccc(S(=O)(=O)N2CCOCC2)cc1 | 108% (inactive) |
| O=C(Nc1cc(=O)[nH]c2ncnn12)c1ccccc1Cl | 92% (inactive) |
| CC(C)(C)n1nnnc1C(c1ccc2ncccc2c1)N1CCSCC1 (stereo unspecified) | 92.2% (inactive) |
| Cn1c(=O)c2c(nc(N3CCCCCC3)n2CC(O)COc2ccc(Cl)cc2)n(C)c1=O (stereo unspecified) | 89% (inactive) |
| CCCCN(CC)CCCNC(=O)CS(=O)(=O)Cc1nc(-c2cccc(OC)c2)oc1C | 80.5% (inactive) |
| CCOP1(=O)C=C(C(C)(C)C)OC1c1ccc(F)cc1 (stereo unspecified) | -28.1% (active) |
| N#CC(C(N)=O)=C1CCC2(CC1)OCCCCO2 | 93.5% (inactive) |
| Clc1cccc(Cl)c1Cn1nnc(-c2cccs2)n1 | 89.2% (inactive) |
| CC(C)(C)NC(=O)Cn1nnc(-c2ccccc2Cl)n1 | 75.9% (inactive) |
| CCOC(=O)C1CCCN(C(=O)CN(c2ccc(OC)cc2)S(=O)(=O)c2c(C)noc2C)C1 (stereo unspecified) | 95.7% (inactive) |
| O=C(c1ccc2c(c1)N(Cc1ccc(F)cc1)C(=O)CS2)N1CCOCC1 | 98.6% (inactive) |
